D2 ag-1: human D2 receptor agonism in beta-arrestin assay | P14416 | actives 0.084% (n = 360,000) | DiscoveRx PathHunter D2 beta-arrestin, luminescence, 90 min; 100% = 57 uM dopamine signal | activation, % (no concentration beside the values); in the data active means activation above about 40%
Target sequence (P14416 whole entry, looked up): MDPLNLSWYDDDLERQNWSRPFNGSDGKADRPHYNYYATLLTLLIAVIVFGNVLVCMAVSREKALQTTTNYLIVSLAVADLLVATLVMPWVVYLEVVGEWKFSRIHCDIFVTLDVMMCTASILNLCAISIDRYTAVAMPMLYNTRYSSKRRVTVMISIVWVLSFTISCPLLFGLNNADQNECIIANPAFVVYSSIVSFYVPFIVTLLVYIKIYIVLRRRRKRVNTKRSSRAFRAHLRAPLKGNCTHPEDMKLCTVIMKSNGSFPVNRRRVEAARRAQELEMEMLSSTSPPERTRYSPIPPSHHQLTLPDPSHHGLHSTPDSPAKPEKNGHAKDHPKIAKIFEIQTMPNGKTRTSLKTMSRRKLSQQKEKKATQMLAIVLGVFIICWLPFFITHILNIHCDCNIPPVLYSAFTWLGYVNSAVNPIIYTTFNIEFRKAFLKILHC
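DiscoveRx PathHunter D2 beta-arrestin cells (2,100/well) attached overnight, then compound-stimulated 90 min at 37 C in HBSS/10 mM HEPES/0.1% Tween-20 buffer; beta-galactosidase complementation read by luminescence after 1 h at ambient temperature. Dopamine 57 uM final (EC100) as control.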
D2 antagonist: antagonizes the human D2 dopamine receptor; HEK293 TREx D2 cells, calcium flux, dopamine EC80; inhibition, % at 10 µM; AID 485344; actives 2% (n = 340,000); in the data active means inhibition above about 30%; inactive means below that, where a call was filed; further: 0% is about no effect
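Calcium flux kinetic readout in an inducible HEK293 TREx D2 line plated overnight at 30 C. After 180 s compound exposure, an EC80 dopamine challenge follows with another 180 s kinetic read to detect antagonism.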
D2 PAM-1: positively modulates the human D2 dopamine receptor allosterically | P14416 | HEK293 T-REx D2, calcium flux, EC20 dopamine potentiation | potentiation, % at 10 µM | actives 0.34% (n = 340,000) | AID 485347;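 active means potentiation over 3 SD above the plate norm, cut at about 30% in these data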; further: 0% is about no effect
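Primary screen. Calcium kinetics in induced HEK293 T-REx D2 cells: compound pre-addition 180 s, EC20 dopamine, 180 s more.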
D2 ag-2: D2 dopamine receptor (human) agonism; P14416; HEK293 T-REx D2 cells, calcium flux agonist mode; activation, % at 2 µM; actives 0.53% (n = 340,000); AID 485358;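 active means activation over 3 SD above normal in the single-dose calcium agonist read, cut at about 30% in these data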; further: 0% is about no effect
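Calcium-flux readout, 1 cycle/sec over 180 s following compound pin transfer, in inducible HEK293 Trex D2 cells (force-coupled); dopamine controls included. Positive calcium responses during this window marked compounds as potential agonists.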
D2 PAM-2: positive allosteric modulators of human D2 dopamine receptor | P14416 | potentiation, % (no concentration beside the values) | actives 0.23% (n = 360,000) | DiscoveRx D2 beta-arrestin cells, luminescence, 90 min; 100% = 57 uM dopamine signal; in the data active means potentiation above about 50%
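PathHunter beta-arrestin assay in DiscoveRx D2 cells. Compounds were added with an EC20 of dopamine (50 nM final) for 90 min at 37 deg C. Luminescence was read 1 h after detection reagent, with 57 uM dopamine as the EC100 control.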
An asterisk follows results filed as active; ? = inconclusive; nt = no result shown. Rows were chosen to be rich in hits. Some 2.4% of all compounds tested hit in one or more screens of this group.

SMILES	D2 ag-1	D2 antagonist	D2 PAM-1	D2 ag-2	D2 PAM-2
CCOC(=O)c1c(C)n(-c2ccc(C)cc2)c2c(C(C(C)=O)C(=O)O)c(Br)c(O)c(O)c12 (configuration not stated)	?	13	2	1	70*
Cc1ccc(N2C(=O)C(Cl)=C(Nc3c(C)n(C)n(-c4ccccc4)c3=O)C2=O)cc1	-2	32*	1	0	-2
CCOC(=O)c1c(C)[nH]c(C)c1S(=O)(=O)NCC1CCN(Cc2cccc(Cl)c2)CC1	-3	78*	-32	-1	-22
COc1ccc(Br)cc1/C(C)=N/NC1=NCCN1	-4	33*	-24	1	-44
CC1CC(C)CN(C(=O)COC(=O)c2cccc([N+](=O)[O-])c2)C1 (configuration not stated)	-1	2	-1	0	-7
CCOC(=O)C(CC(=O)O)NCc1ccco1 (configuration not stated)	-3	7	12	1	-7
COc1cc(O)c(C(CCN2CCN(c3ccccc3)CC2)c2cc(OC)c(OC)c(OC)c2)c(OC)c1 (configuration not stated)	-2	67*	-23	1	-24
O=C1N/C(=N\S(=O)(=O)c2ccccc2)S/C1=C\c1cc([N+](=O)[O-])ccc1O	-13	-19	-4	33*	-25
CCN(CC)CCCNC(=S)N1CCN(c2nc(-c3ccccc3)cs2)CC1	0	33*	-9	0	-14
CCCS(=O)(=O)c1c(S(=O)(=O)CCC)c2cc(CC)ccn2c1C(=O)c1ccc(Cl)cc1	nt	nt	14	2	nt
O=C(C[n+]1cccc(CNC(=O)c2ccc(OC(F)F)cc2)c1)Nc1cccc(C(F)(F)F)c1	-4	45*	-28	-1	-51
S=C(NCCc1ccccc1)N1CCOCC1	-2	29	-4	0	-7
O=c1nc(/C=C/c2ccccc2C(F)(F)F)cc(C(F)(F)F)[nH]1	-3	32*	9	-2	-10
CC1=C(C(=O)Nc2ccccc2C)C2(CCCCC2)C(C(N)=O)C(=S)N1 (configuration not stated)	-5	38*	0	1	-5
COc1ccc(C(C)=O)cc1COC(=O)CSCC(=O)Nc1ccc(C)cc1	-4	30*	-27	-1	-31
CC(=O)N(C)/C=C1\Sc2ccccc2C1=O	3	-16	-4	0	-3
Cc1c(Cl)cccc1NC(=O)NCCOCCn1c(=O)oc2ccccc21	nt	nt	3	0	nt
CCn1nnnc1-c1ccc(OC)c(S(=O)(=O)NCc2ccccc2)c1	-3	33*	1	0	4
Clc1cccc2c1CCN(Cc1nc(-c3cnccn3)no1)C2	-5	40*	-11	1	-2
O=S(=O)(Nc1ncn[nH]1)c1ccc2ccccc2c1	-2	-11	4	0	18
COc1ccc(C(C)(C)C)cc1NC(=O)CCCn1c(=O)oc2ccccc21	-3	51*	-28	-2	-22
O=C(NCCOc1ccccc1F)c1cccc(S(=O)(=O)N2CCN(c3ccccc3)CC2)c1	3	35*	5	2	29
CCn1cnc2sc(C(=O)N(Cc3ccc(N(C)C)cc3)Cc3ccco3)c(C)c2c1=O	1	32*	2	1	5
CC1(OC(=O)C2CCCC2)C(=O)C=C2C=C(c3ccsc3)N(C3CCCC3)C=C2C1=O (configuration not stated)	9	37*	-3	-1	21
COc1ccc(-n2c(CCC(=O)O)ccc2-c2ccccc2)c(OC)c1	nt	nt	6	1	nt
SMILES	D2 ag-1	D2 antagonist	D2 PAM-1	D2 ag-2	D2 PAM-2
COc1ccccc1N1CCN(CC(O)COc2ccc(C)cc2C)CC1 (configuration not stated)	-1	76*	-30	29	-25
COc1ccc(CNC(=O)C2CCC(=O)N(CCCN3CCCC3=O)C2)cc1 (configuration not stated)	-6	-2	8	1	-27
CCCSc1ncc(Cl)c(C(=O)Nc2nc3ccc(C)cc3s2)n1	nt	nt	-4	-1	nt
CCOC(=O)c1c(C)[nH]c(C)c1S(=O)(=O)Nc1ccc(CN2CCCCC2)cc1	-2	-8	-6	0	-28
Cn1c(C(=O)NN)cc2cc(OCc3ccccc3)ccc21	-2	nt	nt	nt	-5
CCOC(=O)c1c(C)oc2c1c(C(c1ccncc1)N1CCOCC1)c(O)c1ccccc12 (configuration not stated)	8	-7	nt	0	69*
C=CCn1cnc2c(oc3ccccc32)c1=O	-2	-9	3	0	-1
Cc1cccc(NC(=O)CSc2nnc(-c3cnccn3)n2Cc2ccco2)c1	-4	-12	25	0	-18
CC(OC(=O)c1cccnc1SCc1cc(=O)n2ccccc2n1)c1ccccn1 (configuration not stated)	3	2	30*	-1	-5
CN(CCOc1ccccc1)CC(=O)Nc1ccc(Br)cc1F	0	53*	0	1	-8
CCOc1ccccc1NC(=O)CSc1nnc(CNC(=O)c2c(F)cccc2Cl)o1	-1	-7	15	-2	-5
CCN(CC(=O)NCc1ccc(Cl)cc1)C(=O)CCOc1ccc(C)cc1	-1	1	7	0	8
Cc1nn(C)c(C)c1S(=O)(=O)N1CCC(C(=O)NCCC2=CCCCC2)CC1	-2	30*	-7	-1	-9
CNC(=O)c1c(NC(=O)c2ccc(S(=O)(=O)N(C)c3ccccc3)cc2)sc2c1CCN(C(C)C)C2	-2	19	-3	84*	15
CC(=O)Nc1ccc(C)cc1-c1nc2ccccc2n(Cc2cccc(Br)c2)c1=O	nt	nt	18	1	nt
CC(=O)O[C@]1(C(C)=O)CC[C@H]2[C@@H]3C=C(Cl)C4=CC(=O)CC[C@]4(C)[C@H]3CC[C@@]21C	-4	-5	8	1	-3
N#Cc1ccccc1NC(=O)COC(=O)COc1ccccc1[N+](=O)[O-]	0	-17	4	0	-1
COc1cccc(CNC(=O)C2CCC(CNS(=O)(=O)c3ccc(Br)s3)CC2)c1 (configuration not stated)	nt	nt	19	nt	nt
O=C(O)c1ccc2nc(-c3cc4cccc(O)c4oc3=O)[nH]c2c1	nt	nt	4	0	nt
CC(=O)CCn1cc([N+](=O)[O-])nc1C	-1	11	-10	-1	-9
CN(C)c1ccc(C(=O)/C=C/c2cccnc2)cc1	-3	nt	nt	nt	-13
CCCN1CCN(C(=O)c2cc(COc3ccc(F)cc3F)on2)CC1	-5	1	-5	-1	-16
COc1cccc2cc(C(=O)NCc3ccccn3)c(=O)oc12	-2	44*	-4	0	8
CCc1nc2nc(C)c(NS(=O)(=O)c3ccc(F)cc3)c(=O)n2[nH]1	3	2	30	-2	-1
